Test results reported in the antibiotic and cytotoxicity screens of Wong et al. (2023).
Out of some 39,000 compounds screened, about 3,300 (8.5%) were called active. For the sample, actives were picked, then their nearest neighbours and some compounds at random.

What follows are molecules tested on HepG2 (assay: cytotoxicity call (relative viability < 0.9)). Details: 10 µM.

SMILES | cytotoxicity call
Cc1noc(C)c1NC(=O)Nc1ccc2c(c1)C(=O)N([C@H](C)CO)C[C@H](C)[C@@H](CN(C)CC1CCCCC1)OCCCC[C@H](C)O2 | inactive
Cc1ccc(S(=O)(=O)N[C@@H]2C=C[C@H](CC(=O)NCCN3CCCCC3)O[C@H]2CO)cc1 | inactive
O=C(C[C@H]1CC[C@H]2[C@@H](COC[C@H](O)CN2C(=O)C2CC2)O1)NCc1ccncc1 | inactive
C[C@H](O)C#Cc1ccc2c(c1)O[C@@H](CN(C)C(=O)C1CCCCC1)[C@@H](C)CN([C@H](C)CO)S2(=O)=O | inactive
C=CCN(CC=C)S(=O)(=O)c1nnc[nH]1 | inactive
C[C@H](CO)N1C[C@H](C)[C@@H](CN(C)C(=O)Nc2ccc(C(F)(F)F)cc2)OCCCC[C@H](C)Oc2ccc(NC(=O)CCC(F)(F)F)cc2C1=O | active
C[C@@H]1CCCCO[C@H](CN(C)Cc2ccccc2)[C@H](C)CN([C@@H](C)CO)C(=O)c2cc(NC(=O)Nc3cccc4ccccc34)ccc2O1 | active
N=c1cc(N2CCCCC2)nc(N)n1OS(=O)(=O)O | inactive
CC(C)=Cc1ccc(C#N)c(=S)[nH]1 | inactive
COc1ccc(CN(C)C[C@H]2OCCCC[C@@H](C)Oc3ccc(NC(=O)NC4CCCCC4)cc3C(=O)N([C@@H](C)CO)C[C@@H]2C)cc1 | inactive
C[C@@H]1CCCCO[C@@H](CN(C)Cc2ccc(F)cc2)[C@H](C)CN([C@@H](C)CO)C(=O)c2cc(NC(=O)Nc3ccccc3)ccc2O1 | inactive
O=c1[nH]cc(Nc2ccccc2)c(=O)[nH]1 | inactive
Cc1ccccc1-c1ccc2c(c1)O[C@@H](CN(C)C(=O)Nc1ccc(C(F)(F)F)cc1)[C@@H](C)CN([C@@H](C)CO)S2(=O)=O | inactive
COc1ccc(S(=O)(=O)N(C)C[C@H]2OCCCC[C@@H](C)Oc3ccc(NS(=O)(=O)c4ccc(Cl)cc4)cc3C(=O)N([C@H](C)CO)C[C@H]2C)cc1 | active
CC(C)[Si]1(C(C)C)OCc2cc(-c3ccc(-c4ccc(Cl)c(Cl)c4)o3)nc(-c3ccccc3)c21 | inactive
COc1ccc2c3c([nH]c2c1)[C@H](CO)N(C[C@]13CCN(CC1)C(=O)Nc1ccc(cc1)F)C(=O)c1ccc(cc1)F | inactive
CN(C)CC(=O)N1CC(=O)N2[C@@H](CO)[C@@H](c3ccc(C#Cc4cccnc4)cc3)[C@@H]2C1 | inactive
